{"source": "PubChem BioAssay AID2685", "about": "(National Center for Advancing Translational Sciences (NCATS), 2010)", "note": "Among all 320,000 compounds or so, about 2,100 (0.66%) were called active. Another 53% or so got no clear call; they are omitted. The call rests on the fitted dose curve; in most records, active means well fitted inhibition curve with a large enough effect in the signal ratio, with a control signal flat (not every such curve was filed as active); inconclusive means small, poorly fitted or top-dose-only effect, or effect the other way, or a change in a side signal; inactive means flat fitted curve, though single readings scatter; the % refers to the signal ratio. Only a selection was taken, and actives are over-represented in it overall. Potency means the concentration at half of the fitted maximal effect.", "data": [{"test": "qHTS Assay for Lipid Storage Modulators in Drosophila S3 Cells;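 on cell number change: cells counted by Cell Tracker Red CMTPX staining in the red channel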", "settings": "BODIPY lipid droplet fluorescence, 18-24 h, cells fed with added oleic acid; cell number change: measured here: cell count max response; series mostly up to 46.1 µM", "in_short": "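Laser-scanning cytometry quantifies lipid droplet accumulation (500–530 nm total intensity; droplet/cell object ratio) in oleic acid-fed (400 uM added) Drosophila S3 cells treated with a concentration series. 20 uM Triacsin C defined 100% inhibition.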", "units": {"cell number change": "%"}, "values": [{"smiles": "COc1ccc(CNC(=O)C2=CC(c3ccc(OC)c(OC)c3)=NS(=O)(=O)N2C)cc1", "Potency": "inactive", "cell number change": -8.36}, {"smiles": "CCCC(=O)Oc1c(S(=O)(=O)c2ccc(C)cc2)c(C)nn1C(C)(C)C", "Potency": "inactive", "cell number change": 23.9}, {"smiles": "CCOC(=O)c1cnc(NCc2ccccc2)nc1C", "Potency": "inactive", "cell number change": -8.98}, {"smiles": "Cc1cccc(N2CC3=C(C2=O)C(c2ccccc2)NC(=O)N3C)c1", "note": "(stereo not drawn)", "Potency": "inactive", "cell number change": 28.8}, {"smiles": "CC(C)(C)c1[nH]ncc1[N+](=O)[O-]", "Potency": "inactive", "cell number change": -8.1}, {"smiles": "O=C(Nc1ccccc1)C1C(c2ccccc2)C1(Cl)Cl", "note": "(stereo not drawn)", "Potency": "inactive", "cell number change": -2.33}, {"smiles": "CCOc1ccc(C(=O)CCC(=O)N(CC)CC(=O)NCc2cccs2)cc1", "Potency": "inactive", "cell number change": 12.9}, {"smiles": "CC(C)=C(NC(=O)c1ccccc1)C(=O)NC(Cc1ccccc1)C(=O)O", "note": "(stereo not drawn)", "Potency": "1.16 µM (active)", "cell number change": -15}, {"smiles": "O=C(Nc1nnc(S(=O)(=O)N2CCCCCC2)s1)c1cccc(Br)c1", "Potency": "inactive", "cell number change": 16.5}, {"smiles": "C=CCNC(=S)NNC(=O)C(CC(C)C)CC(C)O", "note": "(stereo not drawn)", "Potency": "inactive", "cell number change": 1.94}, {"smiles": "CSc1nnc(-c2sc3cc(Cl)ccc3c2Cl)n1C", "Potency": "23.1 µM (active)", "cell number change": -10.5}, {"smiles": "CC1(c2ccc(OCC#N)cc2)C=C(c2ccc(OCC#N)cc2)n2nc(C(F)(F)F)nc2N1", "note": "(stereo not drawn)", "Potency": "inactive", "cell number change": -2.27}, {"smiles": "CCOc1ccc(N=C2NC(=O)/C(=C/C(=O)OC)S2)cc1", "Potency": "25.9 µM (active)"}, {"smiles": "Cc1ccc(OCCCCN2CCc3ccccc3C2)cc1", "Potency": "inactive", "cell number change": -8.99}, {"smiles": "COC(=O)C1CSc2[nH]c(=O)sc2C1c1ccc(OC)c(OC)c1", "note": "(stereo not drawn)", "Potency": "inactive", "cell number change": -7}, {"smiles": "CC(OC(=O)C1=Cc2ccccc2OC1)C(=O)NCc1ccco1", "note": "(stereo not drawn)", "Potency": "inactive"}, {"smiles": "Cc1nc2ccccn2c1C(=O)N/N=C/c1ccccc1", "Potency": "inactive", "cell number change": 9.24}, {"smiles": "O=c1cc(CO)oc(C(Nc2ccccn2)c2ccccc2Cl)c1O", "note": "(stereo not drawn)", "Potency": "inactive", "cell number change": -7.74}, {"smiles": "Cn1c2ccccc2c(=O)c2ccc(C#Cc3ccccn3)cc21", "Potency": "14.6 µM (active)", "cell number change": -26.5}, {"smiles": "N#CCCNC(=O)Cn1c(COc2ccc(Cl)cc2)nc2ccccc21", "Potency": "inactive", "cell number change": 6.47}, {"smiles": "CCCc1nnc(NC(=O)CCS(=O)(=O)c2ccccc2)s1", "Potency": "1.46 µM (active)", "cell number change": 3.42}, {"smiles": "COc1ccc(N2CCN(CC(O)COc3cc(C)ccc3C)CC2)cc1", "note": "(stereo not drawn)", "Potency": "inactive", "cell number change": -17}, {"smiles": "CCC(=O)N1CCN(c2ccccc2NC(=O)c2ccc(-c3cccc([N+](=O)[O-])c3)o2)CC1", "Potency": "inactive", "cell number change": 8.53}, {"smiles": "Cc1ccc(NC(=O)CCc2c(C)nn(-c3ccc(N4CCCCC4)nn3)c2C)cc1", "Potency": "inactive"}, {"smiles": "COc1ccc(/C=C2/SC(=O)N(CCNC(=O)C3CCCN3C(=O)c3cccs3)C2=O)cc1", "note": "(stereo not drawn)", "Potency": "20.6 µM (active)", "cell number change": -3.84}, {"smiles": "Cc1cc(C(=O)N2CCN(S(=O)(=O)c3ccccc3)CC2)c(C)o1", "Potency": "inactive", "cell number change": 15.7}, {"smiles": "COc1cccc(-c2cc(C(=O)NCC3CCCO3)c3cc(Br)cc(C)c3n2)c1", "note": "(stereo not drawn)", "Potency": "inactive", "cell number change": -7.43}, {"smiles": "N#Cc1ccc(C(CC(=O)O)N2Cc3ccccc3C2=O)cc1", "note": "(stereo not drawn)", "Potency": "inactive", "cell number change": 6.48}, {"smiles": "O=C(C1=C(O)C(=O)N(CC2CCCO2)C1c1cccc(Cl)c1)c1ccco1", "note": "(stereo not drawn)", "Potency": "0.82 µM (active)", "cell number change": -5.86}, {"smiles": "Cc1ccc(CNC(=O)c2ccc(N3CCC4(CC3)CC(c3cccc(Br)c3)=NO4)c(NC(=O)c3ccco3)c2)cc1", "Potency": "inactive", "cell number change": -15.2}, {"smiles": "COc1ccc(CCNC(=O)C2CCN(C(=O)c3ccc(OC)c(OC)c3)CC2)cc1", "Potency": "inactive"}, {"smiles": "Cc1ccc(CS(=O)(=O)CC(C)(O)c2ccccc2)cc1", "note": "(stereo not drawn)", "Potency": "inactive", "cell number change": 15.3}, {"smiles": "COc1ccc(CC(=O)N/N=C(\\C)CC(=O)Nc2ccc3c(c2)OCCO3)cc1OC", "Potency": "inactive", "cell number change": -9.52}, {"smiles": "Cc1cc2nc(SCC(=O)N(C)C)c3c(c2cc1C)CCCC3", "Potency": "inactive", "cell number change": -15.1}, {"smiles": "Cc1cccc(-n2c(C)cc(C(=O)NC3CCCCC3)c2C)c1", "Potency": "20.6 µM (active)", "cell number change": -27.1}, {"smiles": "CSc1ccc(S(=O)(=O)Nc2c(C)cccc2C)cc1", "Potency": "inactive", "cell number change": 1.28}, {"smiles": "O=C(CN1CCN(S(=O)(=O)N2CCOCC2)CC1)Nc1cc(Cl)cc(Cl)c1", "Potency": "inactive", "cell number change": 10}, {"smiles": "O=[N+]([O-])c1ccc(N/N=C/c2sc(N3CCOCC3)nc2-c2ccccc2)c(S(=O)(=O)Nc2ccccc2Cl)c1", "Potency": "1.03 µM (active)"}, {"smiles": "O=C(NCc1cccc(C(F)(F)F)c1)C1CCCN(c2ncccn2)C1", "note": "(stereo not drawn)", "Potency": "inactive", "cell number change": 23.6}, {"smiles": "CC(C)C(c1nnnn1C1CCCCC1)N1CCc2ccccc21", "note": "(stereo not drawn)", "Potency": "inactive", "cell number change": 19.2}, {"smiles": "C/C(=N\\N=C\\c1cccc(F)c1)c1nnn(-c2nonc2N)c1C", "Potency": "inactive", "cell number change": -1.27}, {"smiles": "CCN1CCc2c(sc(NC(=O)c3ccc(S(=O)(=O)N(C)CC4CCCO4)cc3)c2C(N)=O)C1", "note": "(stereo not drawn)", "Potency": "2.91 µM (active)", "cell number change": -26.3}, {"smiles": "CC1CCc2nc(N)c(C#N)c(-c3cccn3C)c2C1", "note": "(stereo not drawn)", "Potency": "inactive"}, {"smiles": "CN1CCN(c2ccc(CNS(=O)(=O)Cc3ccc(Cl)cc3)cc2)CC1", "Potency": "inactive", "cell number change": -12.5}, {"smiles": "O=C(O)CCC(=O)OCC1CCCCC1", "Potency": "inactive", "cell number change": 6.49}, {"smiles": "CC1(C)CC(CC(=O)O)CC(C)(C)N1", "Potency": "inactive", "cell number change": 0.961}, {"smiles": "Cc1cc(C)cc(NC(=O)N2CCN(S(C)(=O)=O)CC2)c1", "Potency": "inactive", "cell number change": 5.38}]}]}
